Laboratory results: PubChem BioAssay (EPA / NIEHS)
Records with an inconclusive call do not appear. Active and inactive are the calls of the source. The calls were made as follows, unless noted: active = hit-call score of the fitted dose curve at least 0.9, where 1 is the maximum; inactive = score below 0.9.

Assay: CCTE_Harrill_HTTr_Viability_MCF7: CCTE's 6-hour Cell Viability Assessment for the High-Throughput Transcriptomics (HTTr) Platform, in MCF-7 cells cultured in DMEM + 10% fetal bovine serum, Harrill Lab (AID 2284010)
Outline: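 Membrane integrity was scored by high-content imaging of propidium iodide dye exclusion after a 6 h exposure across an eight-point dilution series. Data were fitted bidirectionally relative to DMSO as negative control and baseline.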

| SMILES | outcome |
| --- | --- |
| C/C=C/C=C/C(=O)O | inactive |
| CC(C)c1cccc(C(C)C)c1NC(=O)NS(=O)(=O)c1cc(C(C)(C)O)co1 | inactive |
| CCCCC(CC)COC(=O)CCCCCCCC(=O)OCC(CC)CCCC (stereo not given) | inactive |
| c1ccc2occc2c1 | inactive |
| CC(=O)OCC(COC(C)=O)OC(C)=O | inactive |
| CN(C)CCCN(C)CCCN(C)C | inactive |
| CCCCC(CC)CO (stereo not given) | inactive |
| OCC(CO)n1cnc(-c2ccc(F)cc2)c1-c1ccnc(Oc2ccccc2)n1 | inactive |
| O=C(O)c1[nH]n(-c2ccc(S(=O)(=O)O)cc2)c(=O)c1N=Nc1ccc(S(=O)(=O)O)cc1 | inactive |
| CC(N)=O | inactive |
| CCCC(=O)O | inactive |
| COc1ccc(C(=O)Nc2nc3ccccc3c(NCc3ccccc3)c2C#N)cc1 | inactive |
| CCCCCCC(CCCCCCCCCCC(=O)OCC(COC(C)=O)OC(C)=O)OC(C)=O (stereo not given) | inactive |
| OCC(O)CO | inactive |
| Oc1ccccc1O | inactive |

Assay: CCTE_Harrill_HTTr_Apoptosis_MCF7: CCTE's 6-hour Apoptosis Assessment for the High-Throughput Transcriptomics (HTTr) Platform, in MCF-7 cells cultured in DMEM + 10% fetal bovine serum, Harrill Lab (AID 2284011)
Outline: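 Apoptosis in MCF-7 cells grown in DMEM with 10% fetal bovine serum was scored after a six hour exposure by high content imaging of caspase-3/7 activation (CellEvent Caspase 3/7 Green), with DMSO serving as negative control and baseline.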

| SMILES | outcome | AC50 |
| --- | --- | --- |
| C/C=C/C=C/C(=O)O | inactive | – |
| COc1ccc(OC(F)(F)F)cc1CN[C@H]1CCCN[C@H]1c1ccccc1 | inactive | – |
| CN(C)CCCN1c2ccccc2Sc2ccc(Cl)cc21 | – | 50 µM (active) |
| CC(C)c1cccc(C(C)C)c1NC(=O)NS(=O)(=O)c1cc(C(C)(C)O)co1 | inactive | – |
| CCCCC(CC)COC(=O)CCCCCCCC(=O)OCC(CC)CCCC (stereo not given) | inactive | – |
| c1ccc2occc2c1 | inactive | – |
| CC(=O)OCC(COC(C)=O)OC(C)=O | inactive | – |
| O=C(N[C@@H](c1ccccc1)[C@@H]1CCCCN1)c1cccc(C(F)(F)F)c1Cl | inactive | – |
| CN(C)CCCN(C)CCCN(C)C | inactive | – |
| CCCCC(CC)CO (stereo not given) | inactive | – |
| C/C=C/c1ccc(OC)cc1 | inactive | – |
| OCC(CO)n1cnc(-c2ccc(F)cc2)c1-c1ccnc(Oc2ccccc2)n1 | inactive | – |
| O=C(O)c1[nH]n(-c2ccc(S(=O)(=O)O)cc2)c(=O)c1N=Nc1ccc(S(=O)(=O)O)cc1 | inactive | – |
| CC(C)COC(=O)CCCCC(=O)OCC(C)C | inactive | – |
| CCCCC(CC)COP(=O)(OCC(CC)CCCC)OCC(CC)CCCC (stereo not given) | inactive | – |
| CN(C)C(=O)NC1(c2ccccc2)CCN(CCC[C@]2(c3ccc(Cl)c(Cl)c3)CCCN(C(=O)c3ccccc3)C2)CC1 | inactive | – |
| CC(N)=O | inactive | – |
| CCCC(=O)O | inactive | – |
| CC(C)NCC(O)c1ccc(O)c(O)c1 (stereo not given) | inactive | – |
| O=C(O)CN(CC(=O)O)CC(=O)O | inactive | – |
| Oc1ccc(O)cc1 | inactive | – |
| COc1ccc(C(=O)Nc2nc3ccccc3c(NCc3ccccc3)c2C#N)cc1 | inactive | – |
| CN(C)C(=O)NC1(c2ccccc2)CCN(CC[C@@]2(c3ccc(F)c(F)c3)CN(C(=O)c3ccccc3)CCO2)CC1 | inactive | – |
| NC(=Nc1ccccc1)Nc1ccccc1 | inactive | – |
| CCCCCCC(CCCCCCCCCCC(=O)OCC(COC(C)=O)OC(C)=O)OC(C)=O (stereo not given) | inactive | – |
| Cc1cc(Cc2ccc(N)c(C)c2)ccc1N | inactive | – |
| OCC(O)CO | inactive | – |
| Oc1ccccc1O | inactive | – |

Assay: CCTE_Harrill_HTTr_CellCount_MCF7: CCTE's Cell Proliferation Assessment for the High-Throughput Transcriptomics (HTTr) Platform, Harrill Lab (AID 2284012; active = hit-call score of the fitted dose curve at least 0.9, where 1 is the maximum;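 also: cells exposed to compound for six hours; intended direction is loss of nuclei count meaning fewer cells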)
Outline: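 MCF-7 cells were exposed for 6 h to an eight-point dilution series; Hoechst-labeled nuclei were counted by high content imaging. Curves were fitted bidirectionally against DMSO as negative control and baseline, with signal loss indicating reduced cell count.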

| SMILES | outcome |
| --- | --- |
| C/C=C/C=C/C(=O)O | inactive |
| CN(C)CCCN1c2ccccc2Sc2ccc(Cl)cc21 | inactive |
| CC(C)c1cccc(C(C)C)c1NC(=O)NS(=O)(=O)c1cc(C(C)(C)O)co1 | inactive |
| c1ccc2occc2c1 | inactive |
| O=C(N[C@@H](c1ccccc1)[C@@H]1CCCCN1)c1cccc(C(F)(F)F)c1Cl | inactive |
| CN(C)CCCN(C)CCCN(C)C | inactive |
| C/C=C/c1ccc(OC)cc1 | inactive |
| CC(N)=O | inactive |
| CCCC(=O)O | inactive |
| CC(C)NCC(O)c1ccc(O)c(O)c1 (stereo not given) | inactive |
| Oc1ccc(O)cc1 | inactive |
| CN(C)C(=O)NC1(c2ccccc2)CCN(CC[C@@]2(c3ccc(F)c(F)c3)CN(C(=O)c3ccccc3)CCO2)CC1 | inactive |
